# From PubChem BioAssay (Tox21)
# Inconclusive results are not listed. Calls of active or inactive are those of the source. The call rests on the fitted dose curve; in most records, active means well fitted inhibition curve with a large enough effect in the repeat runs; inconclusive means weak or mixed curves, or effect the other way; inactive means no such curve, though single readings can be large or run the other way.
# Molecular target: Nuclear receptor subfamily 1 group I member 3 (Homo sapiens) (UniProt Q14994)
# Sequence (Q14994 whole entry, looked up): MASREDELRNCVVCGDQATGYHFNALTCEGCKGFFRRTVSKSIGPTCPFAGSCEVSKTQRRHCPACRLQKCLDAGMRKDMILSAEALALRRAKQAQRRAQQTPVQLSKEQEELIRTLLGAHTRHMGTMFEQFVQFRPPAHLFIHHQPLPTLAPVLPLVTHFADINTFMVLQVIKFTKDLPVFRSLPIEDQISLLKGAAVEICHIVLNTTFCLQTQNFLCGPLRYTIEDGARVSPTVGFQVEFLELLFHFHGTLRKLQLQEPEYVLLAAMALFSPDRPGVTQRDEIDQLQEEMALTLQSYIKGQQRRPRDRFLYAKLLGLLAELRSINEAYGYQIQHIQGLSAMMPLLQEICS
# Assay: qHTS assay to identify small molecule antagonists of the constitutive androstane receptor (CAR) signaling pathway (AID 1224838);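 further: HepG2 cells stably expressing hCAR with CYP2B6 luciferase reporter stimulated by CITCO; nearly all actives have a fitted effect of over 40% in size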
# Settings: HepG2-CYP2B6-hCAR luciferase, CITCO-stimulated, 24 h; series mostly up to 92.4 µM; activity, negative = inhibition: at the top concentration
# Description: U.S. Tox21 Program National Center for Advancing Translational Sciences [NCATS] NIH Chemical Genomics Center [NCGC] U.S. Environmental Protection Agency [EPA] National Institutes of Environmental Health Sciences [NIEHS] National Toxicology Program [NTP] U.S. Food and Drug Administration [FDA] Tox21 Assay Overview: The constitutive androstane receptor (CAR) is a nuclear receptor which regulates multiple drug metabolizing enzymes (DMEs) and transporters. Activating CAR will generally increase the transcription and subsequent translation of CYP2B6 and CYP3A4. These two DMEs represent about 50% of the drug metabolizing potential in the body. When CAR is deactivated, the metabolizing potential in the body will decrease, subsequently increasing the toxicity in the body or lowering the therapeutic potential of a pro-drug. Recently, there have also been studies performed indicating CARs role in energy metabolism and cancer therapy. Therefore, inhibiting CARs activity could have a potential effect on diabetes and cancer. Identifying environmental toxins and compounds which modulate CAR, through the use of the Tox21 10K compound collection, will be an important step in determining the toxicity and potential therapeutic effects these factors will have on the human body.
# Tox21 Assay Protocol Summary: A double-stable (hCAR and CYP2B6-2.2kb) transfected cell line, derived from human hepatoma (HepG2) cells, was utilized for the duration of the quantitative high-throughput screens. The HepG2-CYP2B6-hCAR cells suspended in DMEM culture medium supplemented with 10% FBS, 5 ug/mL blasticidin, 0.5 mg/mL geneticin, 100 U/mL penicillin and 100 ug/mL streptomycin were dispensed at 2500 cells/4 uL/well in 1536-well white solid bottom plates using a Multidrop Combi. After the assay plates were incubated at 37 C/5% CO2 for 4 hrs, 23 nL of compounds at 15 concentrations (from 5-48 columns) or positive control (from 1 to 4 columns) were transferred to the assay plates using a Pintool station. One uL of CITCO, was added using a Flying Reagent Dispenser to generate a final concentration of 50 nM CITCO inside each well. After a 24 hr incubation period at 37 C/5% CO2, four uL of ONE-Glo reagent was added into the assay plates using a Flying Reagent Dispenser. After a 30 min incubation period at room temperature, the luminescence intensity in the assay plates was measured using a ViewLux plate reader.
# On the % scale 0 is the no-effect control and ±100 the full control effect; potency means the concentration at half of the fitted maximal effect.
Structure (SMILES),"activity, negative = inhibition",Potency
C=CCC1=C(C)C(OC(=O)C2C(C=C(C)C)C2(C)C)CC1=O (stereo not given),113% (inactive),–
Brc1c(Br)c(Br)c(Oc2c(Br)c(Br)c(Br)c(Br)c2Br)c(Br)c1Br,-4.8% [at 19 µM] (inactive),–
CC(C)(O)c1cnn2c(-c3ccc(F)c(-c4c(F)cccc4C#N)c3)cnc2n1,70.2% (inactive),–
Nc1c(Oc2ccccc2)cc(O)c2c1C(=O)c1ccccc1C2=O,176% [at 42.5 µM] (inactive),–
CC(=O)C(Cl)(Cl)Cl,–,23.5 µM (active)
Clc1ccc(Oc2ccccc2)cc1,6.71% (inactive),–
ClC1=C(Cl)[C@]2(Cl)[C@@H]3[C@@H](Cl)[C@@H](Cl)C[C@@H]3[C@@]1(Cl)C2(Cl)Cl,-0.567% (inactive),–
C[C@]12CC[C@H]3[C@@H](CCC4=CC(=O)CC[C@@]43C)[C@@H]1CC[C@@H]2O,-0.587% (inactive),–
O=[N+]([O-])c1cc([N+](=O)[O-])c2ccccc2c1,236% (inactive),–
C[C@]12CC[C@H](O)C[C@H]1CC[C@@H]1[C@@H]2C[C@@H](O)[C@]2(C)[C@@H](C3=CC(=O)OC3)CC[C@]12O,–,1.22 µM (active)
CCc1nn(C)c(C(=O)NCc2ccc(C(C)(C)C)cc2)c1Cl,-16.7% (inactive),–
N#Cc1ccc(O)cc1,15.4% (inactive),–
c1ccc2c(c1)[nH]c1cnccc12,54.6% (inactive),–
CCCCCCCCCCCCCCCCCCn1cc[n+](C)c1,–,43 µM (active)
COc1ccc(OC)c(CC(C)N)c1 (stereo not given),8.58% (inactive),–
Clc1ccc(-c2ccc(Cl)c(Cl)c2Cl)c(Cl)c1Cl,13.7% (inactive),–
CC[C@H]1C[C@@H]2C[C@H]3c4[nH]c5ccc(OC)cc5c4CCN(C2)[C@@H]13,-21.3% (inactive),–
Clc1ccc(C(c2ccccc2Cl)C(Cl)(Cl)Cl)cc1 (stereo not given),–,inactive
O=C/C(Cl)=C(/Cl)C(=O)O,–,inactive
CC(=O)c1cc(C(C)(C)C)cc2c1CCC2(C)C,-2.14% (inactive),–

Structure (SMILES),"activity, negative = inhibition",Potency
O=C(NC(=O)c1c(F)cccc1F)Nc1cc(Cl)c(OC(F)(F)C(F)F)c(Cl)c1,77.8% (inactive),–
CC(=O)/C=C/c1ccc2c(c1)OCO2,26.7% (inactive),–
O=C1c2ccccc2C(=O)C1C(=O)C(c1ccccc1)c1ccc(Cl)cc1 (stereo not given),88% (inactive),–
CCOP(=S)(OCC)SCS(=O)(=O)C(C)(C)C,6% (inactive),–
C=CC(=O)OCC(COC(=O)C=C)(COC(=O)C=C)COC(=O)C=C,–,8.63 µM (active)
N#C/C=C/C#N,66.1% (inactive),–
N#C/C=C/c1ccccc1,15.1% (inactive),–
Oc1ccc2ccc3cccc4ccc1c2c34,126% (inactive),–
O=c1[nH]c2ccccc2n1CCCN1CCC(n2c(=O)[nH]c3cc(Cl)ccc32)CC1,3.2% [at 42.5 µM] (inactive),–
Oc1c(Cl)c(Cl)cc(Cl)c1Cl,0.987% (inactive),–
Oc1c(Br)c(Br)c(Br)c(Br)c1Br,-21.1% (inactive),–
O=C(CCCN1CCC2(CC1)C(=O)NCN2c1ccccc1)c1ccc(F)cc1,–,7.5 µM (active)
CCOC(=O)CC(=O)CCl,23.1% (inactive),–
CCCCCCCCCCCCCCCC[N+](C)(C)C,–,inactive
N#Cc1c(-c2ccc(Cl)cc2)[nH]c(C(F)(F)F)c1Br,–,0.969 µM (active)
O=[N+]([O-])c1ccc(Oc2ccc(C(F)(F)F)cc2[N+](=O)[O-])cc1,121% (inactive),–
CCC(C)(C)C(=O)OC1=C(c2ccc(Cl)cc2Cl)C(=O)OC12CCCCC2,-3.66% (inactive),–
CC(C)CCCCCCCOP(=O)(Oc1ccccc1)Oc1ccccc1,18.3% (inactive),–
CC1(C)CC/C(=C/c2ccc(Cl)cc2)C1(O)Cn1cncn1 (stereo not given),64.1% (inactive),–
CCN,-1.4% (inactive),–
